Screening results (PubChem BioAssay)
GLP1R inv ag: GLP-1 receptor (human) inverse agonism | P43220 | Potency, µM (series often up to 38.3 µM), for the others: top-dose activity change, negative = inhibition, hits mostly inhibitors | hit rate 1.6% among 410,000 | HEK293 GLP-1R CRE-luciferase, luminescence, 24 h; GLP-1R form is constitutively active; also: % is scaled to controls: 0 for no effect and ±100 for the full control effect; nearly all actives have a fitted effect of over 55% in size
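Cells are plated, allowed 12 hours at 37 deg C, then treated with compounds for 24 hr before luciferase detection reagent is added and luminescence is read after 12 min at room temperature. The HEK293 line carries constitutively active GLP-1R with a cAMP-responsive reporter.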
GLP1R ag: agonists of human GLP-1 receptor. HEK293 GLP-1R CRE-luciferase, luminescence, 4-6 h; cells express a hypersensitive GLP-1R form. Potency, µM (series often up to 45.6 µM), inactives show at the top dose activation, most hits filed as activators. hit rate 0.007% among 380,000. AID 624172; also: % of control where 0% means no effect
RORgamma inh: ROR gamma (mouse) transcription inhibition; Potency, µM (titrated, usually from 53.6 µM), for inactives: at the top dose activity change, negative = inhibition, most hits filed as inhibitors; hit rate 5.4% among 310,000; Drosophila S2 Gal4-RORgamma UAS-luciferase reporter, 20 h; also: % is scaled to controls: 0 for no effect and ±100 for the full control effect; nearly all actives have a fitted effect of over 60% in size
Target sequence (P51450 whole entry, looked up, the tested form may be a part): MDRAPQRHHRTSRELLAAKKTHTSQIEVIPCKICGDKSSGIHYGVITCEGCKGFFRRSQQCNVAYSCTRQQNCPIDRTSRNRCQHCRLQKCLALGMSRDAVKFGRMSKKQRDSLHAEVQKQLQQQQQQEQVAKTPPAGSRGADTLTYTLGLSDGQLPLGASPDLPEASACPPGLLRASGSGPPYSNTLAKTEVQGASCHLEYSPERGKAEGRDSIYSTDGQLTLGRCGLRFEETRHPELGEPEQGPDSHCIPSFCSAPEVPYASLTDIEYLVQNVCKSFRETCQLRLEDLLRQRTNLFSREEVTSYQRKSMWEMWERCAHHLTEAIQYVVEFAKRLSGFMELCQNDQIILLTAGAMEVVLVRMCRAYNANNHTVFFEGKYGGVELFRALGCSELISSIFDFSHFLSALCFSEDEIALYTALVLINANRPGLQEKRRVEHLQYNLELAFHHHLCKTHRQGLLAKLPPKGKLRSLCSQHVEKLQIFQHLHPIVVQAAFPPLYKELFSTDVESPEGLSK
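Read-out: Photinus luciferase luminescence; inhibitors lower reporter signal. Insect Schneider cells with Gal4-ROR gamma fusion under metallothionein promoter, UAS reporter; 700 uM final copper sulfate induction, 20 hr, ambient temperature.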
Gal4-VP16 FLuc: counter-screen for ROR gamma inhibitors: Gal4-VP16 reporter; Potency, µM (top dose mostly 53.6 µM), for inactives: top-dose activity, negative = inhibition, actives largely listed as inhibitors; Drosophila S2 Gal4-VP16 UAS-luciferase, luminescence, 20 h; hit rate 3.5% among 310,000;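 also: Gal4-VP16 expression switched on by copper sulfate through the metallothionein promoter; % is scaled to controls: 0 for no effect and ±100 for the full control effect; nearly all actives have a fitted effect of over 50% in size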
HEK293 tox: cytotoxicity counter-screen for GLP-1 receptor inverse agonists | HEK293 cAMP-luciferase reporter cells, luminescence, 24 h | hit rate 0.13% among 410,000 | Potency, µM (titrated, usually from 38.3 µM), for inactives: at the top dose activity change, negative = inhibition, hits mostly inhibitors;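 also: loss of luciferase light is scored as toxicity; % is scaled to controls: 0 for no effect and ±100 for the full control effect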
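1536-well qHTS counterscreen of the MLSMR; 200 cells/uL, 12 h pre-incubation, 23 nL cpd, 24 h at 37 deg C 5% CO2, luciferase detection reagent, 12 min RT, luminescence. Inhibition = undesired.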
Numbers without * were called inactive; ? = inconclusive; · = no result shown; [ ] = remark or other dose. The list is not random: actives were taken first. Their share in the collection is about 5.9%. Calls follow the shape of the dose curve; as a rule, active = well fitted curve in the direction sought with a large enough effect; inconclusive = small, poorly fitted or top-dose-only effect, or another doubt; inactive = no such curve, though single readings can be large; an effect the other way counts as inactive or inconclusive. Potency is read from the fitted curve at half-maximal effect.

SMILES	GLP1R inv ag	GLP1R ag	RORgamma inh	Gal4-VP16 FLuc	HEK293 tox
N#CCCn1c(=O)c(-c2ccccc2)nc2cnc(N3CCOCC3)nc21	·	·	14.4%	3.5%	·
O=C(Nc1ccccc1C(=O)OCc1cc(=O)n2ccsc2n1)c1cccc(F)c1	?	·	·	·	-5.0%
Cc1cc(C)nc(SCNC(=O)c2ccccc2)n1	-7.9%	1.6%	2.82µM*	3.98µM*	?
CCc1nn(CC(=O)N2CCN(c3cccc(C(F)(F)F)c3)CC2)c(=O)c2cccn12	16.1%	·	·	·	0.7%
O=C(CN1CCOCC1)NNc1nc(-c2ccccc2)c2cc(Br)ccc2n1	7.2%	9.9%	8.91µM*	-11.7%[10 µM]	6.7%
CCOc1ccccc1CNC(=O)c1cnn(-c2ccc(C)cc2)c1-n1cccc1	-6.8%	·	·	·	5.5%
CCCCC1=NN(C(=O)c2ccncc2)C(O)(C(F)(F)F)C1 (stereo not given)	?	4.2%	-14.9%	?	-1.2%
COc1ccc(/C=N/Nc2nc(N3CCCC3)nc(N3CCCC3)n2)cc1O	0.6%	2.0%	11.2µM*	-7.6%	-14.2%
CC(C)c1ccccc1NC(=S)N1CCN(Cc2ccc3c(c2)OCO3)CC1	?	5.4%	11.2µM*	?	15.0%
C=CCN=c1scc(C)n1/N=C/c1ccc(O)c(O)c1	151.4%	-7.2%	17.8µM*	-3.4%	-21.8%
N#Cc1nc(NCCCCO)nc(Nc2ccccc2)n1	·	·	·	6.2%	·
O=C(/C=C/c1cccc([N+](=O)[O-])c1)NC(=S)Nc1ccc(CN2CCOCC2)cc1	11.9%	-2.2%	12.6µM*	?	-4.7%
CC(C)Nc1ccc(Nc2ccnc3cc4ccccc4cc23)cc1	3.16µM*	-5.7%	?	?	4.47µM*
CC(=O)c1c(C)oc2c1C(=O)c1ccccc1C2=O	4.1%	4.2%	3.98µM*	15.8µM*	9.4%
CCOC(=O)c1sc(NC(=S)NC(=O)C2CC2)cc1C	11.0%	-0.1%	1µM*	1µM*	1.8%[1.53 µM]
Cc1cccc(N=Cc2[nH]c3ccc(Br)c(Cl)c3c2O)c1	19.1%	18.1%	-18.3%	?	-13.0%
CC1CCCCN1C(=S)NC(=O)c1cccs1 (stereo not given)	-28.8%	-0.5%	0.708µM*	2.82µM*	?
S=C(Nc1ccccc1)Nc1nc2ccccc2n1CCOc1ccccc1	0.0%	?	1.12µM*	7.08µM*	?
Fc1ccc(Nc2nc(-c3cccc(Cl)c3)c3c(n2)-c2ccccc2OC3)cc1	16.1%	·	·	·	12.7%
Cc1ccc(/C=C2\SC(=S)N(CCCC(=O)Nc3cc(C)on3)C2=O)cc1	-1.3%	0.5%	0.794µM*	?	-3.0%
CC(C)(C)OC(=O)N1CCC[C@H]1C(O)(c1ccccc1)c1ccccc1	·	·	-17.9%	5.4%	·
COc1cccc(NC(=S)Nc2cc(C)cc(C)n2)c1	?	6.4%	1.26µM*	?	?
CCn1nc(C)cc1-c1nnc(Sc2ncc([N+](=O)[O-])s2)n1C	?	-7.5%	5.01µM*	4.47µM*	-21.5%
COc1ccc(CCNC(=O)Cn2c(=O)n(-c3ccc(OC)c(OC)c3)c(=O)c3ccccc32)cc1OC	17.5%	0.2%	·	·	-2.2%
CCN1CCCC1CNCC(O)COc1ccc(C(C)(C)C)cc1C (stereo not given)	5.01µM*	-0.5%	-48.2%	1.0%	7.5%
SMILES	GLP1R inv ag	GLP1R ag	RORgamma inh	Gal4-VP16 FLuc	HEK293 tox
CCC(NC(=O)NNC(N)=S)(C(F)(F)F)C(F)(F)F	-33.9%	3.4%	11.2µM*	-14.8%	-64.8%
CC(=O)Nc1nnc(-c2ccccn2)o1	14.8%	-4.7%	12.4%	-0.3%	-6.6%
Cc1ccc(C(c2c(NC(=O)c3ccco3)sc(C)c2C)N2CCOCC2)cc1 (stereo not given)	-14.6%	5.1%	·	·	3.9%
CCOc1ccc(C(=O)Nc2ccc(S(=O)(=O)N3CCCCC3c3cccnc3)cc2)cc1 (stereo not given)	?	·	·	·	-25.4%
Cc1nnc2c(N3CCN(c4ccccc4F)CC3)nc3ccc(C(=O)c4ccccc4)cc3n12	13.4%	·	·	·	-12.3%
Cc1ccc(C2=Nc3ccccc3SC(c3cccc([N+](=O)[O-])c3)C2)cc1 (stereo not given)	-20.3%	3.4%	5.62µM*	12.6µM*	8.2%
CCn1c(SC(C)C)nnc1-c1cc(-c2ccccc2)sc1N	?	1.7%	6.31µM*	7.08µM*	?
CC(C)C(=O)Nc1ccc2nc(SCC(=O)N3CCCC3)sc2c1	12.9%	·	·	·	-4.8%
CCn1cc(C(=O)NCCCN2CCC(C)CC2)c(=O)c2cc(S(=O)(=O)N(C)C3CCCCC3)ccc21	10µM*	6.6%	-1.2%	0.2%	?
Oc1ccc(Nc2nc3ccccc3nc2Nc2ccc(O)cc2)cc1	-81.4%	-39.5%	15.8µM*	?	?
COc1ccc(Br)cc1/C=C/C(=O)Nc1ccc2ccccc2c1	-12.2%	-3.3%	35.6%	-9.2%	11.8%
C=CCn1c(O)c(N=NC(=S)Nc2ccc(OC)cc2)c2ccccc21	?	-4.1%	3.16µM*	3.98µM*	?
c1ccc([C@H]2NCCc3c2[nH]c2ccccc32)cc1	·	·	-1.2%[10 µM]	-10.5%[10 µM]	·
Cc1noc(C)c1-c1ccc2ncnc(NCc3ccccc3Cl)c2c1	·	·	-32.2%	5.2%	·
O=C(CCn1cnc2ccccc21)N/N=C/c1ccccc1O	?	11.9%	0.447µM*	0.631µM*	-38.8%
C=C(C)C1CC=C(C)/C(=N/NC(=S)Nc2ccccc2)C1 (stereo not given)	?	-3.1%	1.12µM*	1.12µM*	?
O=C(NCc1n[nH]c(=S)n1Cc1ccccc1)c1ccc(Cl)cc1Cl	9.7%	-6.8%	?	-1.2%	9.5%
CCNC(=O)CSc1nnc(-c2cc(-c3ccc(Cl)cc3)nc3ccccc23)o1	-20.1%	2.7%	0.199µM*	?	22.6%
O=C(N/N=C/c1cc([N+](=O)[O-])ccc1O)c1cccc(NC(=O)c2cccc(Cl)c2)c1	-9.2%	21.6%	4.47µM*	?	7.1%
Cc1cc(C)cc(-n2c(C)cc(/C=N/NC(=O)c3ccncc3)c2C)c1	-18.3%	-2.5%	7.08µM*	-8.1%[10 µM]	-4.7%
NC(=S)n1[nH]c(-c2ccc([N+](=O)[O-])cc2)c(N=Nc2cccc([N+](=O)[O-])c2)c1=O	?	6.1%	0.631µM*	2.51µM*	?
C=CCc1cc(Cl)ccc1OCCNCCOC	?	1.9%	-30.6%	-22.5%	1.3%
CCCOC(=O)CSc1nnc2ccc3ccccc3n12	1.4%	·	·	·	0.1%
CCOC(=O)C1CCN(C(=O)Cn2ncc3c4ccccc4n(Cc4ccccc4F)c3c2=O)CC1	35.2%	·	·	·	-6.6%
CC(C)c1ccc(NC(=S)NC2CCN(Cc3ccccc3)CC2)cc1	0.0%	-25.5%	15.8µM*	?	?
Cc1ccnc(Nc2nc(-c3ccc(O)cc3O)cs2)c1	?	29.6%	0.708µM*	2.24µM*	-19.9%
